Out of some 330,000 compounds screened, about 1,900 (0.58%) were called active. About 4% were inconclusive and are not listed. No stated cut-off is given here; in the data, inconclusive means inhibition above about 70% without an active follow-up result; inactive means below that. Not all results are given here. Potency and affinity values are given separately.

Experimental findings from PubChem BioAssay AID449762 (Southern Research Specialized Biocontainment Screening …, 2010) are described below.

The test in a line: M. tuberculosis growth inhibition, HTS (AID 449762).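 Further: bacterial growth assessed after seven days of incubation.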 Particulars: M. tuberculosis H37Rv growth inhibition, 7H9 media; at 25 µM; active compounds read high.
Regarding `Cn1c(=O)c2c(nc(CN3CCN(c4ccc(F)cc4)CC3)n2Cc2ccccc2F)n(C)c1=O`, the inhibition – broadly, the relative decrease from the control value, in per cent – was -1.15% (inactive). Under `Cc1cc(C(=O)OCC(=O)Nc2cccnc2Cl)c2ccccc2n1` stands 3.92% (inactive). `COc1ccc(OC)c(C(=O)NC(CC(N)=O)c2ccc(NCC3CC3)c([N+](=O)[O-])c2)c1` (centres undefined): the inhibition was 8.73% (inactive). Consider `COc1ccc(CCNc2ccc(C(CC(N)=O)NC(=O)c3cc(OC)ccc3OC)cc2[N+](=O)[O-])cc1` (centres undefined), for which the inhibition is -2.34% (inactive). Under `Cc1cc(C(=O)COc2ccc3ccc(=O)oc3c2)c(C)n1C` stands -2.83% (inactive). Take `Cc1cc(-n2c(C)cc(C(=O)COc3ccc(F)c(F)c3)c2C)no1`: the inhibition is 12.9% (inactive). Under `Cc1ccc(Cl)cc1N1CCN(Cc2cc3c(cc2O)CCC3)CC1` stands -2.77% (inactive); under `COc1cccc(CN(C)C(=O)c2cc(S(=O)(=O)NCc3ccccc3)ccc2C)c1OC`, -0.57% (inactive).

In the case of `COc1ccc(-c2nc(C#N)c(NCc3cccnc3)o2)cc1OC`, the inhibition was -2.1% (inactive). Under `COc1ccc(-c2nn(-c3ccccc3F)cc2CNCCn2nc(C)cc2C)cc1` stands 63.9% (inactive); under `Cc1ccc(-n2cc(CNCCN3CCOC3=O)c(-c3ccc(F)cc3)n2)cc1`, 6% (inactive). Under `O=C(CS(=O)(=O)c1ccccc1)Nc1ccc(Cl)cn1` stands -23.7% (inactive); under `O=C(CCNC(=O)N1CC(=O)Nc2ccccc21)Nc1ccc(F)c(Cl)c1`, 1.86% (inactive).

`Nc1nc(SCc2c(F)cccc2Cl)[nH]c(=O)c1-c1ccccc1`: the inhibition is 3.32% (inactive).

As to `CCC(=O)N1c2ccc(S(=O)(=O)CCC(=O)N3CCN(c4ccccc4F)CC3)cc2CC1C` (centres undefined), the inhibition is -7.68% (inactive).

As for `CCOC(=O)N1CCN(C(=O)CCS(=O)(=O)c2ccc3c(c2)CC(C)N3C(=O)CC)CC1` (centres undefined), the inhibition is 7.71% (inactive). Then `CCCCn1c(N)c(N(CC(C)C)C(=O)CCCc2nc3ccccc3s2)c(=O)[nH]c1=O`, with -2.46% (inactive); and `Cc1cc(C)n(S(=O)(=O)c2ccc3oc(=O)ccc3c2)n1`, with 2.71% (inactive).

On to `CCCCC(=O)NC(Nc1sc2c(c1C(N)=O)CCCC2)(C(=O)OCC)C(F)(F)F` (centres undefined), for which the inhibition was 5.17% (inactive).

For `Cc1ccc(-n2nnnc2SCC(=O)c2c(N)n(C3CC3)c(=O)[nH]c2=O)c(C)c1`, the inhibition was -6.46% (inactive). Then `COc1ccc(C(=O)C2CCCN(C3CSCCSC3)C2)cc1OC` (centres undefined), with -3.92% (inactive); and `COc1ccc(C(=O)C2CCCN(C3CSCCSC3)C2)c(OC)c1` (centres undefined), with 5.9% (inactive).

As for `CCOC(=O)c1c(C)nc2sc(C(N)=O)c(N)c2c1-c1ccc(OC)cc1`, the inhibition was -6.87% (inactive).

As for `NC(=O)CCN(Cc1ccccc1)S(=O)(=O)c1ccccc1`, the inhibition was -1.39% (inactive).

Consider `CCCCNC(=O)COC(=O)CNC(=O)c1cc(Cl)cc([N+](=O)[O-])c1`, for which the inhibition was 6.26% (inactive).

As for `C=CCn1cnc2c(oc3ccccc32)c1=O`, the inhibition is 0.22% (inactive).

For the molecule `CCN1CCN(c2ncnc3c2cnn3-c2ccccc2)CC1`, the inhibition is -10% (inactive). Then `c1ccc(-n2ncc3c(N4CCCCC4)ncnc32)cc1`, with -3.33% (inactive). Under `c1ccc(CNc2ncnc3c2cnn3-c2ccccc2)cc1` stands -6.95% (inactive); under `CCCCNc1ncnc2c1cnn2-c1ccccc1`, 11.5% (inactive). As to `CC(C)(C)c1ccc(-c2noc(C(=O)NN)n2)cc1`, the inhibition was -2.97% (inactive). Under `NS(=O)(=O)c1ccc(NC(=O)COC(=O)CN2C(=O)C3CC=CCC3C2=O)cc1` (centres undefined) stands -21.8% (inactive); under `Cn1cc(C(=O)c2ccc(F)cc2)cc1-c1nc2ccccc2n1C`, 65.4% (inactive).

Regarding `Cn1cc(C(=O)c2ccccc2)cc1-c1nc2ccccc2n1C`, the inhibition was 24.3% (inactive). Then `O=C(COC(=O)c1ccccn1)Nc1ccc2c(c1)OCCO2`, with -1.75% (inactive). Then `CNC(=O)COc1ccc(Nc2nnc(-c3ccc(C)c(S(N)(=O)=O)c3)c3ccccc23)cc1`, with 3.37% (inactive); and `CC(=O)c1ccc(NC(=O)C(C)OC(=O)c2cccc(-n3cnnn3)c2)cc1` (centres undefined), with -2.06% (inactive); and `CCOC(=O)c1cn(Cc2ccc(Cl)cc2Cl)c2cc(C)nn2c1=O`, with -10.3% (inactive).

As for `CCCCCc1ccc(-c2cn(Cc3ccc(C)cc3)nn2)cc1`, the inhibition was 2.43% (inactive).

For `COc1ccc(-c2cn(Cc3cccc(OC)c3)nn2)cc1`, the inhibition is -1.15% (inactive). As to `CCN(C(=O)COC(=O)c1cc(-c2ccc3cc(OC)ccc3c2)nc2ccccc12)C1CCS(=O)(=O)C1` (centres undefined), the inhibition is 12.4% (inactive). Under `CN1N=C(/C=C/c2ccccc2)CCC1=O` stands -6.09% (inactive); under `COC1C(OC(=O)c2ccc(C)[nH]2)C(O)C(Oc2ccc3c(O)c(NC(=O)c4ccc(O)c(CC=C(C)C)c4)c(=O)oc3c2Cl)OC1(C)C` (centres undefined), -2.53% (inactive); under `Cc1c(O)ccc2c(O)c(NC(=O)c3ccc4c(c3)CCC(C)(C)O4)c(=O)oc12`, 1.87% (inactive). `COc1ccc([C@H]2CC(=O)C=C(c3cccc(CO)c3)C2)cc1`: the inhibition is -3.53% (inactive).

On to `COc1cc(NC(=O)C/C(C)=N/NC(=O)c2cccc(O)c2)c(OC)cc1Cl`, for which the inhibition was -0.8% (inactive). In the case of `COc1cc(NC(=O)C/C(C)=N/NC(=O)Cc2ccccc2)c(OC)cc1Cl`, the inhibition was 9.08% (inactive). Then `COc1ccc(NS(=O)(=O)c2ccc(NC(=O)C3CCCO3)cc2)cc1` (centres undefined), with -9.85% (inactive); and `COc1cccc(C2(C)NC(=O)N(CC(=O)Nc3ccc(N4CCOCC4)cc3)C2=O)c1` (centres undefined), with -10% (inactive); and `CCCCOc1cccc(C(=O)Nc2ccc(NC(=O)c3cccs3)cc2)c1`, with 2.91% (inactive).

On to `Cc1ccccc1NCc1nc2ccccc2n1C`, for which the inhibition was 2.8% (inactive). Then `Cn1c(CNc2ccc(O)cc2)nc2ccccc21`, with -0.5% (inactive); and `CC(=O)Nc1ccc(N2CCCCC2)cc1`, with 1.6% (inactive). Then `CC(=O)Nc1ccc(S(=O)(=O)Nc2ccc(N3CCOCC3)cc2)cc1`, with 1.49% (inactive). Then `O=C(O)c1cccc(N2C(=O)C3C4C=CC(C4=C(c4ccccc4)c4ccccc4)C3C2=O)c1` (centres undefined), with 4.23% (inactive).

As to `CC(=O)C[C@@H](O)CC(=O)[C@@H]1OC(=O)CCCCCCCCc2ccccc21`, the inhibition was 0.55% (inactive). Then `CCC(C)(C)NC(=O)C(c1ccncc1)N(Cc1ccc(C)cc1)C(=O)c1csnn1` (centres undefined), with -0.23% (inactive); and `N#CCNc1ccc([N+](=O)[O-])cc1C#N`, with 2.63% (inactive). Under `COc1cc2c(cc1OC)C(C)N(C(=O)c1cc3c(s1)-c1c(C)cccc1OC3)CC2` (centres undefined) stands 60.6% (inactive); under `Cc1ccc(C(=O)N/C(=C\c2cccc([N+](=O)[O-])c2)C(=O)OCN2C(=O)c3ccccc3C2=O)cc1`, 9.25% (inactive).

As to `Cc1ccc(C(=O)N/C(=C/c2ccco2)C(=O)O)cc1`, the inhibition was 0.79% (inactive).

Consider `CS/C(=C\[N+](=O)[O-])Nc1ccc(Cl)cc1`, for which the inhibition is 55.3% (inactive). Then `NN/C(=C\[N+](=O)[O-])Nc1ccccc1`, with 69.9% (inactive); and `CC(Sc1nnc(-c2cccs2)n1-c1ccccc1)C(=O)NCc1ccc2c(c1)OCO2` (centres undefined), with -16.1% (inactive).

Consider `CCCCOc1ccc(C(=O)Nc2ccc(N3CCN(C(=O)C(C)C)CC3)cc2)cc1`, for which the inhibition was 11.1% (inactive). Then `Cc1cc(Nc2ccccc2Cl)nc(-c2ccccc2O)n1`, with 57.3% (inactive); and `Cc1cc(OC2CCCCC2)nc(-c2ccccc2O)n1`, with -9.08% (inactive); and `O=C(Cn1nc(Cl)nc1Cl)c1ccc2c(c1)OCCO2`, with 60.7% (inactive). Then `O=C(Cn1ncc(Cl)c(Cl)c1=O)N1CCOCC1`, with 2.21% (inactive); and `CCOC(=O)c1sc(=NC(=O)c2ccc(C)c(C)c2)n(C)c1C`, with 31.6% (inactive); and `O=C(N/N=C/c1cccnc1)c1sc2ccccc2c1Cl`, with 66% (inactive). Under `O=C(N/N=C/c1c[nH]c2ccccc12)c1sc2ccccc2c1Cl` stands 1.35% (inactive).

For `CC(=O)NCCc1nc2cc(NC(=O)c3ccccc3Cl)ccc2n1C`, the inhibition is -3.12% (inactive).

Turning to `Cc1cc(C(C)(C)C)oc1C(=O)OCC(=O)NC1CCCCC1`, the inhibition is 7.47% (inactive). As for `CN1C(=O)[C@@H]2C[C@@]3([C@@]45C[C@H]6C(=O)N(C)[C@@H](Cc7ccccc7)C(=O)N6[C@@H]4Nc4ccccc45)c4ccccc4N[C@H]3N2C(=O)[C@@H]1Cc1ccccc1`, the inhibition was 11.8% (inactive). Then `CS(=O)(=O)N1c2ccccc2[C@]2([C@@]34C[C@H]5C(=O)N[C@@H](Cc6ccccc6)C(=O)N5[C@@H]3N(S(C)(=O)=O)c3ccccc34)C[C@H]3C(=O)N[C@@H](Cc4ccccc4)C(=O)N3[C@H]12`, with -2.63% (inactive); and `CCCCC1S/C(=N/N=C/c2ccco2)NC1=O` (centres undefined), with 4.46% (inactive). Then `CCC(=O)OCC(=O)N=c1sccn1Cc1ccc(C)cc1`, with 6.77% (inactive); and `Cc1ccc(Cn2ccsc2=NC(=O)COC(=O)C(C)C)cc1`, with -7.15% (inactive).

For the molecule `COc1ccccc1CN1CC(C(=O)N(C)CCc2nc3ccc(F)cc3[nH]2)CCC1=O` (centres undefined), the inhibition was 8.31% (inactive). Under `CN(Cc1nc2ccccc2[nH]1)C(=O)C1CCC(=O)N(CCc2cccc(F)c2)C1` (centres undefined) stands -0.88% (inactive); under `Cc1cccc(NC(=S)NCC(C)CSc2ccc(Cl)cc2)c1` (centres undefined), 10.5% (inactive); under `COc1cccc(C2NC(=O)NC(C)=C2C(=O)OCC2CCCCC2)c1` (centres undefined), -17.1% (inactive). Then `O=C(CSc1cccc(C(F)(F)F)c1)Nc1ccc(Cl)cc1Cl`, with -3.06% (inactive); and `COC(=O)[C@@H](NC(=O)N1CCN(c2cccc(C(F)(F)F)c2)CC1)C(C)C`, with 5.31% (inactive).

Consider `COC(=O)[C@H](CC(C)C)NC(=O)N1CCN(c2cccc(C(F)(F)F)c2)CC1`, for which the inhibition was 1.6% (inactive). Then `Clc1ccccc1-c1nnc2n1CCCCC2`, with -3.29% (inactive). Under `Oc1ccccc1-c1nnc2n1CCCCC2` stands -9.99% (inactive). Then `CCOc1cc(N2CCOCC2)c(OCC)cc1NC(=O)CN1C(=O)NC(C)(C2CC2)C1=O` (centres undefined), with 8.07% (inactive).
